The results in this text go back to PubChem BioAssay (NCATS).

One test deals with PC49. Put plainly: qHTS profiling for inhibitors of Plasmodium falciparum proliferation (AID 504749). Note: potency is the fitted concentration of half-maximal effect. Particulars: P. falciparum in erythrocytes, SYBR Green DNA, 72 h; series mostly up to 28.7 µM. The method in brief: (§1)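 Parasite proliferation within erythrocytes, 72 h exposure. Endpoint: SYBR Green I fluorescence after overnight lysis at room temperature. Controls: 0.29 uM artemisinin, DMSO.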
A general note: Quantitative high-throughput screening tests each substance at several concentrations.

In a further test the test system is SC27B. Described as above. Particulars: P. falciparum in erythrocytes, SYBR Green DNA, 72 h; series mostly up to 28.7 µM. The procedure, abridged: as §1
A further test concerns TAB109. The test is described as above. The conditions noted are these: P. falciparum in erythrocytes, SYBR Green DNA, 72 h; series mostly up to 28.7 µM. The procedure, abridged:
as §1

For a further test, the system named is CRL-7250. Put plainly: Cytotoxic Profiling of Annotated Libraries Using Quantitative High-Throughput Screening (AID 1296008). For max response: % is set by controls: 0 for no effect and ±100 for the full control effect. Particulars: Five cell lines viability, CellTiter-Glo ATP luminescence, 48-72 h; stronger effect = lower value. The procedure, abridged: (§2)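 Compounds were pin-transferred onto cells and incubated 48 or 72 hr at 37 degree Celsius, 95% humidity. CellTiter-Glo was added, plates sat 10 min at room temperature, then ATP-coupled luminescence was imaged as the viability read-out.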

A further test deals with HEK293. The description is as above. The conditions noted are these: Five cell lines viability, CellTiter-Glo ATP luminescence, 48-72 h; stronger effect = lower value. The procedure, abridged: as §2
In a further test the test system is HaCat. The test is described as above. Particulars: Five cell lines viability, CellTiter-Glo ATP luminescence, 48-72 h; stronger effect = lower value. The procedure, abridged:
as §2
In general terms: Cellular ATP, detected with luciferase, serves as a proxy for viable cell number.

For another test, the system named is KB-3-1. Described as above. Particulars: Five cell lines viability, CellTiter-Glo ATP luminescence, 48-72 h, stronger effect = lower value. The method in brief:
as §2

Test [1] concerns NIH3T3. The test is described as above. The conditions noted are these: Five cell lines viability, CellTiter-Glo ATP luminescence, 48-72 h; stronger effect = lower value. The method in brief:
as §2

The subject of a further test is MCC-13. Put plainly: qHTS assay to identify novel small-molecules to repurpose for Merkel cell carcinoma treatment (AID 1296009). The conditions noted are these: MCC and control cell lines, CellTiter-Glo viability, 72 h; series mostly up to 46 µM. The method in brief:
(§3)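 qHTS format: cells treated with library compounds in DMSO across 8 (NPC) or 11 (MIPE) concentrations. Readout after 72 hr at 37 degree celsius was CellTiter-Glo luminescence.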

A further test deals with MCC-26. Described as above. Particulars: MCC and control cell lines, CellTiter-Glo viability, 72 h; series mostly up to 46 µM. The procedure, abridged: as §3
The next test has as its system MKL-1. The description is as above. The conditions noted are these: MCC and control cell lines, CellTiter-Glo viability, 72 h; series mostly up to 46 µM. The procedure, abridged: as §3
The next test deals with MKL-2. The test is described as above. Particulars: MCC and control cell lines, CellTiter-Glo viability, 72 h; series mostly up to 46 µM. The procedure, abridged:
as §3

The subject of test [2] is NIH3T3. The description is as above. The conditions noted are these: MCC and control cell lines, CellTiter-Glo viability, 72 h; at 44.8 µM (top of the series) unless noted. The method in brief: as §3
A further test has as its system UISO. Described as above. Particulars: MCC and control cell lines, CellTiter-Glo viability, 72 h; series mostly up to 46 µM. The method in brief: as §3
The next test has as its system PC26. Put plainly: qHTS profiling for inhibitors of Plasmodium falciparum proliferation (AID 504749). Note: potency is the fitted concentration of half-maximal effect. Particulars: P. falciparum in erythrocytes, SYBR Green DNA, 72 h; series mostly up to 28.7 µM. The procedure, abridged: as §1
For another test, the system named is TAB113. The test is described as above. Particulars: P. falciparum in erythrocytes, SYBR Green DNA, 72 h; series mostly up to 28.7 µM. The method in brief:
as §1

A further test relates to TAB165. The test is described as above. The conditions noted are these: P. falciparum in erythrocytes, SYBR Green DNA, 72 h; series mostly up to 28.7 µM. The method in brief: as §1
A further test has as its system W2. Described as above. The conditions noted are these: P. falciparum in erythrocytes, SYBR Green DNA, 72 h; series mostly up to 28.7 µM. The procedure, abridged:
as §1

Results filed as inconclusive are left out. A number with no mark means an inactive call. The source made the active and inactive calls. Calls come from the whole dose curve; as a rule, active = well fitted inhibition curve with a large enough effect; inconclusive = small, poorly fitted or top-dose-only effect; inactive = flat fitted curve, though single readings scatter.
Note: nearly all actives have a fitted effect of over 60% in size.

Consider `CC(=O)N(CC(O)CO)c1c(I)c(C(=O)NCC(O)CO)c(I)c(C(=O)NCC(O)CO)c1I` (stereo not drawn), for which the Potency result with PC49, in the test on SC27B and in the test with TAB109 was “inactive” each time. The result in the test on CRL-7250, in the test with NIH3T3 [1], with MCC-13, with MCC-26, in the test on MKL-1 and in the test on MKL-2 was inactive. Besides, the compound was called inactive with NIH3T3 [2] and in the test with UISO. Besides, the results for the max response in the test on HEK293, in the test with HaCat and in the test with KB-3-1 were 1.45%, 3.3% and -10.7%, respectively.

Regarding `CC(=O)NCc1c(I)c(NC(C)=O)c(I)c(C(=O)O)c1I`, the Potency entry in the test with PC26, with SC27B, with TAB109, with TAB113, with TAB165 and with W2 was “inactive” throughout. Besides, the Potency with PC49 is 5 nM (active). In addition, the max response is 3.86% in the test with CRL-7250; -1.82% with HEK293; -5.93% in the test with HaCat; 5.09% in the test with KB-3-1; -4.33% in the test on NIH3T3 [1]. The result in the test on MCC-13, in the test with MKL-1, in the test on MKL-2 and in the test on UISO was inactive.

With `CC(C)CCOC(=O)c1ccc(N(C)C)cc1`, the Potency entry in the test on PC26, with PC49, in the test on SC27B, in the test with TAB109, in the test with TAB113 and with TAB165 was “inactive” in each case. The Potency result in the test with W2 was “inactive”. For the same compound, the max response is -21% in the test on CRL-7250; -23.8% with HEK293; -5.98% in the test with HaCat; 11.7% in the test on KB-3-1; -25.1% in the test on NIH3T3 [1]. The call in the test with MCC-13, in the test with MCC-26, in the test with MKL-1, in the test on MKL-2 and in the test on UISO was inactive.

For `Nc1ccc(C(=O)Oc2ccccc2)c(O)c1`, the Potency result in the test with PC26, in the test on PC49, in the test on SC27B, with TAB109, with TAB113 and with TAB165 was “inactive” each time. The Potency result in the test on W2 is “inactive”. Besides, the max response in the test on CRL-7250 was 2.06%; with HEK293, 0.228%; in the test on HaCat it was -1.24%; with KB-3-1 it was -4.49%. For the same compound, the outcome with NIH3T3 [1], with MCC-13, in the test with MCC-26, in the test on MKL-1, with MKL-2 and with NIH3T3 [2] was inactive. The call in the test with UISO was inactive.

Regarding `C[N+](C)(C)CC(O)CC(=O)[O-]` (stereo not drawn), the max response was -9.06% in the test on CRL-7250, -5.18% with HEK293, 4.86% in the test on HaCat and -5.76% in the test on KB-3-1. Besides, the compound was classed as inactive with NIH3T3 [1], with MCC-13, in the test on MKL-1, in the test on MKL-2, in the test on NIH3T3 [2] and in the test with UISO.

Consider `CC(O)CCCCn1c(=O)c2c(ncn2C)n(C)c1=O` (stereo not drawn), for which the Potency entry with PC26, in the test on PC49, in the test on SC27B, in the test on TAB109, in the test on TAB113 and with TAB165 was “inactive” in each case. In addition, the Potency result in the test with W2 is “inactive”. Also, the max response in the test on CRL-7250 was 2.98%; with HEK293, 0.321%; in the test on HaCat, -6.07%; with KB-3-1, -8.11%; in the test on NIH3T3 [1] it was 4.47%. The outcome with MCC-13, in the test with MCC-26, in the test on MKL-1, in the test with MKL-2 and with UISO was inactive.

`CCOc1ccc(C(=O)OCCN(CC)CC)cc1`: the Potency entry in the test on PC26, in the test with PC49, in the test with SC27B, in the test with TAB109, in the test on TAB113 and with TAB165 was “inactive” each time. Moreover, in the test on W2, the Potency result was “inactive”. In addition, the max response was -0.597% in the test on CRL-7250; 1.58% with HEK293; -25.1% in the test with HaCat; -3.59% in the test with KB-3-1; -1.32% in the test with NIH3T3 [1]. For the same compound, the outcome in the test with MCC-13, in the test with MKL-1, with MKL-2 and in the test with UISO was inactive.

In the case of `O=C1c2ccccc2S(=O)(=O)N1CCCCN1CCN(c2ncccn2)CC1`, the Potency result with PC26, in the test on PC49, in the test with SC27B, in the test with TAB109, in the test with TAB113 and in the test on TAB165 was “inactive” throughout. Also, the max response is -12.2% with CRL-7250, -4.06% in the test on HEK293, -10.1% in the test with HaCat and -5.25% with KB-3-1. Also, the compound was classed as inactive with NIH3T3 [1], in the test on MCC-13, in the test with MKL-1, with MKL-2, with NIH3T3 [2] and with UISO.

For the compound `Cc1cc(=O)[nH]c(=S)[nH]1`, the Potency result in the test on PC26, with PC49, in the test with SC27B, in the test on TAB109, in the test with TAB113 and with TAB165 was “inactive” throughout. In the test with W2, the Potency result is “inactive”. For the same compound, the max response was 1.13% with CRL-7250, -1.11% with HEK293, -13.5% in the test on HaCat and -0.427% in the test on KB-3-1. The call in the test on NIH3T3 [1], in the test with MCC-13, with MCC-26, in the test with MKL-1, with MKL-2 and in the test on NIH3T3 [2] was inactive. Further, in the test with UISO, the outcome was inactive.

For the compound `CN[C@@H]1[C@@H](O)[C@@H](O[C@@H]2[C@H](O)[C@H](O[C@H]3OC(CN)=CC[C@H]3N)[C@@H](N)C[C@H]2N)OCC1(C)O` (stereo partly drawn), the max response with CRL-7250 was 2.42%; in the test on HEK293 it was 4.89%; in the test on HaCat, 1.23%; in the test with KB-3-1, 25.6%; with NIH3T3 [1] it was 2.74%. The compound was called inactive in the test on MCC-13, with MCC-26, with MKL-1, with MKL-2 and in the test with UISO.

Regarding `NC(=O)CCCCC1CCSS1` (stereo not drawn), the Potency result with PC49, in the test with SC27B, in the test on TAB109, in the test on TAB113 and in the test with W2 was “inactive” throughout. Besides, the max response in the test on CRL-7250 is -9.01%; in the test on HEK293, 2.03%; with HaCat, -1.45%; with KB-3-1, -12.5%; in the test on NIH3T3 [1], -6.71%. Besides, the call with MCC-13, in the test on MCC-26, in the test with MKL-1, in the test with MKL-2 and with UISO was inactive.

Turning to `CCN(CC)CCc1nc(-c2ccccc2)no1`, the Potency entry in the test with PC26, with PC49, with SC27B, in the test with TAB109, in the test on TAB113 and in the test on TAB165 was “inactive” each time. Moreover, in the test on W2, the Potency entry was “inactive”. Moreover, the max response in the test with CRL-7250 was 3.52%; in the test with HEK293, -5.93%; in the test on HaCat it was 4.68%; in the test with KB-3-1, 7.98%; with NIH3T3 [1] it was 1.98%. For the same compound, the outcome with MCC-13, in the test with MCC-26, in the test on MKL-1, with MKL-2 and in the test on UISO was inactive.

As to `CCc1cccc(CC)c1NC(=O)CN(CC(=O)O)CC(=O)O`, the Potency entry in the test with PC26, with PC49, in the test on SC27B, with TAB109, in the test with TAB113 and in the test on TAB165 was “inactive” throughout. Also, the Potency result in the test on W2 is “inactive”. Also, the max response was -19.6% in the test on CRL-7250; -1.81% with HEK293; -2.45% with HaCat; -15.5% with KB-3-1; -0.454% in the test with NIH3T3 [1]. Also, the compound was classed as inactive in the test on MCC-13, in the test on MCC-26, in the test on MKL-1, in the test on MKL-2 and with UISO.

As for `O=C(O)c1ccc(OCCCOc2ccc(C(=O)O)cc2)cc1`, the Potency entry in the test on PC26, with PC49, in the test on SC27B, in the test on TAB109, in the test with TAB113 and in the test on TAB165 was “inactive” throughout. In addition, in the test with W2, the Potency entry is “inactive”. Also, the max response in the test with CRL-7250 is -0.605%; with HEK293, -0.863%; in the test on HaCat, -3.27%; in the test on KB-3-1, 3.43%; with NIH3T3 [1], 2.41%. Besides, the result with MCC-13, in the test on MCC-26, in the test on MKL-1, in the test with MKL-2 and in the test on UISO was inactive.
